{
  "source": "the supplement of paper PMC8728848",
  "binders": {"B1": {"name": "Pwp2 (Candida glabrata) (protein)", "chain": "MGSSHHHHHHSSGLVPRGSHMASKNPVELNNVCTFPNDYGRIPGFTVLVGRLGLLISASDYKELLRYPGAFLIATQDTMTTSPNFELTGFPFFTGLYGLTVFPLDLLVELRGYFVPPNSGQYTFTLSDSDDAAIIFLGNPSAFPCGDLQNWPKPSEEDITVTDHLFPSRTLYLIEGVAYPMRIAYYNGIGAGRLNAAFIDPSGTRHTNWEGYIWQYDPCSTCTYS"}},
  "experiment_in_all_cases": "glycan array binding signal (z-score within array); higher = stronger binding",
  "settings_in_all_cases": "glycan notation: IUPAC condensed, linker removed",
  "key": {"[1]": {"molecular_target": "Fuc(a1-2)Gal(b1-3)GlcNAc(b1-3)[Gal(b1-4)GlcNAc(b1-6)]Gal(b1-4)Glc", "summary_of_the_method": "(§1)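 The binding signal is a Z-score computed within each array and averaged over linkers. Arrays of the same protein sequence at different concentrations or buffers were also averaged together. Data originate from 3228 arrays in the Consortium for Functional Glycomics database, kept only where the protein sequence was available.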"}, "[2]": {"molecular_target": "Fuc(a1-2)Gal(b1-3)[Fuc(a1-4)]GlcNAc", "summary_of_the_method": "as §1"}, "[3]": {"molecular_target": "Fuc(a1-2)Gal(b1-3)[Fuc(a1-4)]GlcNAc(b1-2)Man(a1-3)[Fuc(a1-2)Gal(b1-3)[Fuc(a1-4)]GlcNAc(b1-2)Man(a1-6)]Man(b1-4)GlcNAc(b1-4)[Fuc(a1-6)]GlcNAc(b1-4)[Fuc(a1-6)]GlcNAc", "summary_of_the_method": "as §1"}, "[4]": {"molecular_target": "Fuc(a1-2)Gal(b1-4)GlcNAc(b1-3)[Fuc(a1-3)[Gal(b1-4)]GlcNAc(b1-6)]Gal(b1-4)Glc", "summary_of_the_method": "as §1"}, "[5]": {"molecular_target": "Fuc(a1-2)Gal(b1-4)[Fuc(a1-3)]GlcNAc(b1-3)Gal(b1-4)[Fuc(a1-3)]GlcNAc(b1-3)Gal(b1-4)[Fuc(a1-3)]GlcNAc", "summary_of_the_method": "as §1"}, "[6]": {"molecular_target": "Fuc(a1-2)[Gal(a1-3)]Gal(b1-4)GlcNAc(b1-3)GalNAc", "summary_of_the_method": "as §1"}, "[7]": {"molecular_target": "Fuc(a1-3)[Gal(b1-4)]GlcNAc(b1-2)Man(a1-3)[Fuc(a1-3)[Gal(b1-4)]GlcNAc(b1-2)Man(a1-6)]Man(b1-4)GlcNAc(b1-4)GlcNAc", "summary_of_the_method": "as §1"}, "[8]": {"molecular_target": "Gal(a1-3)Gal(b1-3)GlcNAc(b1-2)Man", "summary_of_the_method": "as §1"}, "[9]": {"molecular_target": "Gal(a1-3)Gal(b1-3)GlcNAc(b1-6)GalNAc", "summary_of_the_method": "as §1"}, "[10]": {"molecular_target": "Gal(a1-3)Gal(b1-4)GlcNAc(b1-6)GalNAc", "summary_of_the_method": "as §1"}, "Gal(b1-4)GlcNAc": {"molecular_target": "Gal(b1-4)GlcNAc", "summary_of_the_method": "as §1"}, "[11]": {"molecular_target": "Gal(b1-4)GlcNAc(b1-2)[Gal(b1-4)GlcNAc(b1-4)]Man(a1-3)[GlcNAc(b1-4)][Gal(b1-4)GlcNAc(b1-2)[Gal(b1-4)GlcNAc(b1-6)]Man(a1-6)]Man(b1-4)GlcNAc(b1-4)GlcNAc", "summary_of_the_method": "as §1"}, "[12]": {"molecular_target": "Gal(b1-4)GlcNAc(b1-2)[Gal(b1-4)GlcNAc(b1-6)]Man(a1-6)[GlcNAc(b1-4)][Gal(b1-4)GlcNAc(b1-2)Man(a1-3)]Man(b1-4)GlcNAc(b1-4)GlcNAc", "summary_of_the_method": "as §1"}, "[13]": {"molecular_target": "Gal(b1-4)GlcNAc(b1-3)Gal(b1-4)GlcNAc(b1-3)Gal(b1-4)GlcNAc(b1-3)Gal(b1-4)GlcNAc(b1-2)Man(a1-3)[Gal(b1-4)GlcNAc(b1-3)Gal(b1-4)GlcNAc(b1-3)Gal(b1-4)GlcNAc(b1-3)Gal(b1-4)GlcNAc(b1-2)Man(a1-6)]Man(b1-4)GlcNAc(b1-4)[Fuc(a1-6)]GlcNAc", "summary_of_the_method": "as §1"}, "[14]": {"molecular_target": "Gal(b1-4)GlcNAc(b1-3)Gal(b1-4)GlcNAc(b1-3)Gal(b1-4)GlcNAc(b1-3)Gal(b1-4)GlcNAc(b1-3)Gal(b1-4)GlcNAc(b1-2)Man(a1-3)[Gal(b1-4)GlcNAc(b1-3)Gal(b1-4)GlcNAc(b1-3)Gal(b1-4)GlcNAc(b1-3)Gal(b1-4)GlcNAc(b1-3)Gal(b1-4)GlcNAc(b1-2)Man(a1-6)]Man(b1-4)GlcNAc(b1-4)[Fuc(a1-6)]GlcNAc", "summary_of_the_method": "as §1"}, "[15]": {"molecular_target": "Gal(b1-4)GlcNAc(b1-3)GalNAc", "summary_of_the_method": "as §1"}, "[16]": {"molecular_target": "Gal(b1-4)GlcNAc(b1-6)[Gal(b1-3)]GalNAc", "summary_of_the_method": "as §1"}, "Gal3S(b1-4)Glc": {"molecular_target": "Gal3S(b1-4)Glc", "summary_of_the_method": "as §1"}, "Gal6S(b1-4)Glc6S": {"molecular_target": "Gal6S(b1-4)Glc6S", "summary_of_the_method": "as §1"}, "GalNAc(b1-4)GlcNAc6S": {"molecular_target": "GalNAc(b1-4)GlcNAc6S", "summary_of_the_method": "as §1"}, "GlcA(b1-6)Gal": {"molecular_target": "GlcA(b1-6)Gal", "summary_of_the_method": "as §1"}, "[17]": {"molecular_target": "GlcNAc(a1-4)Gal(b1-4)GlcNAc(b1-3)Gal(b1-4)Glc", "summary_of_the_method": "as §1"}, "[18]": {"molecular_target": "GlcNAc(a1-4)Gal(b1-4)GlcNAc(b1-3)Gal(b1-4)GlcNAc(b1-3)Gal(b1-4)GlcNAc", "summary_of_the_method": "as §1"}, "[19]": {"molecular_target": "GlcNAc(b1-3)Gal(b1-4)GlcNAc(b1-2)[GlcNAc(b1-3)Gal(b1-4)GlcNAc(b1-6)]Man(a1-6)[GlcNAc(b1-3)Gal(b1-4)GlcNAc(b1-2)Man(a1-3)]Man(b1-4)GlcNAc(b1-4)GlcNAc", "summary_of_the_method": "as §1"}, "[20]": {"molecular_target": "GlcNAc(b1-3)Gal(b1-4)GlcNAc(b1-3)Gal(b1-4)GlcNAc(b1-3)Gal(b1-4)GlcNAc(b1-2)[GlcNAc(b1-3)Gal(b1-4)GlcNAc(b1-3)Gal(b1-4)GlcNAc(b1-3)Gal(b1-4)GlcNAc(b1-6)]Man(a1-6)[GlcNAc(b1-3)Gal(b1-4)GlcNAc(b1-3)Gal(b1-4)GlcNAc(b1-3)Gal(b1-4)GlcNAc(b1-2)Man(a1-3)]Man(b1-4)GlcNAc(b1-4)[Fuc(a1-6)]GlcNAc", "summary_of_the_method": "as §1"}, "[21]": {"molecular_target": "GlcNAc(b1-3)Gal(b1-4)GlcNAc(b1-3)Gal(b1-4)GlcNAc(b1-3)Gal(b1-4)GlcNAc(b1-3)Gal(b1-4)GlcNAc(b1-2)Man(a1-3)[GlcNAc(b1-3)Gal(b1-4)GlcNAc(b1-3)Gal(b1-4)GlcNAc(b1-3)Gal(b1-4)GlcNAc(b1-3)Gal(b1-4)GlcNAc(b1-2)Man(a1-6)]Man(b1-4)GlcNAc(b1-4)GlcNAc", "summary_of_the_method": "as §1"}, "[22]": {"molecular_target": "GlcNAc(b1-3)[GlcNAc(b1-6)]Gal(b1-4)GlcNAc", "summary_of_the_method": "as §1"}, "[23]": {"molecular_target": "GlcNAc(b1-4)Gal(b1-4)GlcNAc", "summary_of_the_method": "as §1"}},
  "note": "The full list was thinned out, with the strongest signals kept by preference.",
  "data": [
    {"binder": "B1", "values": [
      {"measurement": "glycan array binding signal (z-score)", "setting": "[1]", "result": -0.594},
      {"measurement": "glycan array binding signal (z-score)", "setting": "[2]", "result": -0.451},
      {"measurement": "glycan array binding signal (z-score)", "setting": "[3]", "result": 6.32},
      {"measurement": "glycan array binding signal (z-score)", "setting": "[4]", "result": 0.384},
      {"measurement": "glycan array binding signal (z-score)", "setting": "[5]", "result": -0.086},
      {"measurement": "glycan array binding signal (z-score)", "setting": "[6]", "result": -0.603},
      {"measurement": "glycan array binding signal (z-score)", "setting": "[7]", "result": 2.54},
      {"measurement": "glycan array binding signal (z-score)", "setting": "[8]", "result": -0.046},
      {"measurement": "glycan array binding signal (z-score)", "setting": "[9]", "result": -0.526},
      {"measurement": "glycan array binding signal (z-score)", "setting": "[10]", "result": -0.281},
      {"measurement": "glycan array binding signal (z-score)", "setting": "Gal(b1-4)GlcNAc", "result": -0.286},
      {"measurement": "glycan array binding signal (z-score)", "setting": "[11]", "result": -0.248},
      {"measurement": "glycan array binding signal (z-score)", "setting": "[12]", "result": -0.569},
      {"measurement": "glycan array binding signal (z-score)", "setting": "[13]", "result": 3.91},
      {"measurement": "glycan array binding signal (z-score)", "setting": "[14]", "result": 1.62},
      {"measurement": "glycan array binding signal (z-score)", "setting": "[15]", "result": -0.473},
      {"measurement": "glycan array binding signal (z-score)", "setting": "[16]", "result": 1.6},
      {"measurement": "glycan array binding signal (z-score)", "setting": "Gal3S(b1-4)Glc", "result": -0.429},
      {"measurement": "glycan array binding signal (z-score)", "setting": "Gal6S(b1-4)Glc6S", "result": -0.419},
      {"measurement": "glycan array binding signal (z-score)", "setting": "GalNAc(b1-4)GlcNAc6S", "result": -0.448},
      {"measurement": "glycan array binding signal (z-score)", "setting": "GlcA(b1-6)Gal", "result": -0.235},
      {"measurement": "glycan array binding signal (z-score)", "setting": "[17]", "result": -0.466},
      {"measurement": "glycan array binding signal (z-score)", "setting": "[18]", "result": -0.42},
      {"measurement": "glycan array binding signal (z-score)", "setting": "[19]", "result": 4.24},
      {"measurement": "glycan array binding signal (z-score)", "setting": "[20]", "result": 5.45},
      {"measurement": "glycan array binding signal (z-score)", "setting": "[21]", "result": -0.549},
      {"measurement": "glycan array binding signal (z-score)", "setting": "[22]", "result": -0.141},
      {"measurement": "glycan array binding signal (z-score)", "setting": "[23]", "result": -0.446}
    ]}
  ]
}
